This passage reports growth results from PubChem BioAssay (NCI).

Structures are written as SMILES. The panel holds about 83,000 compounds, 20% with a hit somewhere; the sample as a whole holds those more often.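 Note: values are percent growth. 100 is the growth of untreated cells, values between 100 and 0 indicate rising inhibition; between -100 and 0 indicates cell death.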 Unmarked numbers belong to inactive results. Calls of active or inactive are those of the source. The calls were made as follows: active = growth percent below 10; inactive = the rest.

Experiment in all cases: NCI-60 one-dose screen, 48 h (100 = growth as untreated, 0 = no growth, -100 = all killed)
Settings in all cases: 10 µM unless noted

Test [1] concerns NCI-H23 lung.
The subject of test [2] is NCI-H226 lung.
The test system of test [3] is NCI-H322M lung.
Test [4] relates to HOP-62 NSCLC.
The subject of test [5] is NCI-H460 lung.
The test system of test [6] is HOP-92 NSCLC.
The test system of test [7] is NCI-H522 lung.
The subject of test [8] is A549/ATCC NSCLC.
For test [9], the system named is 786-0 renal.
The subject of test [10] is COLO 205 colon.

`CC(C)C(=O)OCCOc1ccc(C(C)(C)C)cc1`: the growth in test [1] was 103%; in [2], 99.4%; in test [3], 101%; in test [4], 102%; in [5], 102%; in [6], 97.7%. In addition, the growth in test [7] is 84.8%; in [8], 88.4%; in test [9] it was 101%; in [10] it was 108%.

Regarding `Oc1cccc(CNC2CCCCC2)c1`, the growth in [1] was 107%; in [2], 102%; in test [3] it was 129%; in test [4], 111%; in test [5] it was 116%; in [6], 97.5%. Moreover, the growth in [7] is 90.4%; in test [8] it was 101%; in test [9] it was 102%; in test [10], 120%.

Consider `COc1ccc(NNS(=O)(=O)O)cc1`, for which the growth in test [1] was 98.3%; in test [2] it was 95%; in test [3], 116%; in [4], 85.1%; in [5], 105%; in test [6] it was 80.3%. Besides, the growth in test [7] is 96%; in test [8], 95.3%; in test [9], 103%; in [10], 104%.

As for `c1ccc(Nc2ccccn2)nc1`, the growth is 95.9% in [1]; 89% in test [2]; 100% in test [3]; 95.9% in test [4]; 96.5% in test [5]; 95.8% in [6]. For the same compound, the growth in test [7] is 88.2%; in test [8], 109%; in test [9] it was 97.6%; in test [10], 104%.

As for `COc1ccc(/C=N/NC(=O)COCC(=O)N/N=C/c2ccc(OC)cc2)cc1`, the growth was 107% in test [1]; 99.5% in test [2]; 113% in test [3]; 117% in [4]; 107% in test [5]; 92.5% in test [6]. Moreover, the growth is 107% in [7], 98.3% in test [8], 106% in [9] and 111% in test [10].

Consider `CC(CCC#N)(CCC#N)C(=O)c1ccccc1`, for which the growth is 109% in test [1]; 107% in test [2]; 112% in test [3]; 107% in test [4]; 104% in test [5]; 61% in [6]. Moreover, the growth in test [7] is 88.1%; in test [8] it was 97.1%; in test [9], 110%; in [10] it was 117%.

As for `CCN(CC)CCCC(C)NC(=S)N/N=C(\C)c1ccccn1` (stereo not given), the growth in [1] was 73.1%; in test [2], 33.2%; in test [3], 31.9%; in test [4] it was 45.4%; in test [5], 24.7%; in test [6], 46.1%. In addition, the growth in test [7] was 47.2%; in test [8], 48.9%; in test [9], 23.4%; in test [10], 28.9%.

In the case of `CCc1ccccc1C(=O)N(CC)CC`, the growth is 103% in [1]; 95.4% in [2]; 105% in test [3]; 103% in [4]; 104% in test [5]; 107% in [6]. Further, the growth was 105% in test [7], 97.1% in test [8], 101% in [9] and 111% in [10].

In the case of `Cc1ccc(OC(=O)c2ccccc2)cc1`, the growth in [1] was 114%; in test [2], 100%; in test [3], 123%; in test [4] it was 97.7%; in test [5], 106%; in [6] it was 130%. Besides, the growth in test [7] is 91.8%; in test [8] it was 98.7%; in [9] it was 112%; in [10], 96.1%.

In the case of `CCN(C(C)=O)c1ccc([N+](=O)[O-])cc1`, the growth was 101% in test [1]; 99.3% in test [2]; 103% in [3]; 95.4% in test [4]; 104% in [5]; 98.7% in test [6]. Moreover, the growth in [7] is 104%; in test [8] it was 91.8%; in [9], 102%; in test [10] it was 110%.

In the case of `OC(CCN1CCCCC1)(c1ccccc1)c1ccccc1`, the growth in test [1] was 98.6%; in [2] it was 104%; in test [3], 97.6%; in [4], 110%; in [5], 116%; in test [6] it was 85.6%. In addition, the growth in test [7] is 98.4%; in test [8], 104%; in [9], 98.1%; in test [10], 103%.

With `O=c1cc(C(F)(F)F)[nH]c(=S)[nH]1`, the growth in test [1] is 103%; in [2], 112%; in test [3], 101%; in test [4], 100%; in test [5], 112%; in test [6] it was 126%. Also, the growth is 99.4% in [7], 98.1% in [8], 104% in test [9] and 109% in [10].

As for `O=C(c1ccc(Cl)cc1)N1CCCCC1`, the growth was 95.6% in [1]; 95.4% in test [2]; 106% in test [3]; 96.7% in [4]; 101% in [5]; 97.4% in test [6]. In addition, the growth in [7] is 93.6%; in test [8], 95.4%; in test [9] it was 102%; in test [10], 104%.

Regarding `CCCCCCCCCCCCSC1=C(Cl)C(=O)C(OC)=C(OC)C1=O`, the growth was 43.7% in test [1]; 74.6% in test [2]; 75.8% in [3]; 75.2% in test [4]; 18.2% in [5]; 57.9% in test [6]. In addition, the growth in test [7] is -63.3% (active); in test [8], 29.4%; in test [9], 65.6%; in test [10] it was 55.4%.

Regarding `C/C=C/C1OCC(CC)C(CCC)O1` (stereo not given), the growth in test [1] was 113%; in [2] it was 111%; in test [3], 111%; in [4], 111%; in [5], 109%; in test [6], 110%. Further, the growth is 91.1% in test [7], 88% in test [8], 111% in test [9] and 114% in [10].
